iPSC survival up: hiPSC single-cell survival enhancement; ATPlite luminescence; 100% = ROCK inhibitor wells, 0% = DMSO; survival enhancement, % at 20 µM; 360,000 tested, 0.044% active; in the data active = survival enhancement above about 18%;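 also: cells exposed to compounds for 16 hours before the ATP read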
ABCB6 inh 2: inhibitors of human ABC transporter ABCB6. fluorescence ratio to DMSO, % at 10 µM. 360,000 tested, 0.19% active. K562-ABCB6 porphyrin accumulation, flow cytometry, 1 h; active compounds read low. Q9NP58. AID 602162;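 active = fluorescence ratio to DMSO below 75%, the collection mean minus 3 SD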;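 also: signal is porphyrin accumulated inside mitochondria; lower ratio means ABCB6 inhibition with less porphyrin fluorescence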
Target sequence (Q9NP58 whole entry, looked up): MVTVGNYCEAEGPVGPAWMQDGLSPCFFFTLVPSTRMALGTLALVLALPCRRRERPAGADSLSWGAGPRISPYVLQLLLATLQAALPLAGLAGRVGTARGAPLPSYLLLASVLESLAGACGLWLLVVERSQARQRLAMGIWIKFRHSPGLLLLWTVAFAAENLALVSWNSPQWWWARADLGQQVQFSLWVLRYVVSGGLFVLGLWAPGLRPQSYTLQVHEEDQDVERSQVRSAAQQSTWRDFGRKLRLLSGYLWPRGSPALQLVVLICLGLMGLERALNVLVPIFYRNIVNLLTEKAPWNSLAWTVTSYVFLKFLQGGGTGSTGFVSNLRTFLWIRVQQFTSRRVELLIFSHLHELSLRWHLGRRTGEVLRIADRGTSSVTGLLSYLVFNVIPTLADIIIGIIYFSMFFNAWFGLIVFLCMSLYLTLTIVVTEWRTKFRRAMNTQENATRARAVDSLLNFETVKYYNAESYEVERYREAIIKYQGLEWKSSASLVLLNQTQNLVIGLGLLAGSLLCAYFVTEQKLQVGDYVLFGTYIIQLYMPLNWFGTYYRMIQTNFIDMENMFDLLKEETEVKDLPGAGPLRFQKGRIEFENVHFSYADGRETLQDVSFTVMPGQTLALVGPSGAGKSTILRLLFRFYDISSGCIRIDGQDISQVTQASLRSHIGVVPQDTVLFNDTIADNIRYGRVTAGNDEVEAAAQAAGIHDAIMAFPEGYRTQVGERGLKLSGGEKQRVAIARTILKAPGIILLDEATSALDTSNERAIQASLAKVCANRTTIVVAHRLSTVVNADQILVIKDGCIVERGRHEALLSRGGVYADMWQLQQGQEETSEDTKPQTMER
GSIS activator: primary screen for activators of insulin secretion dependent on glucose, INS-1E cells, GLuc reporter luminescence; INS-1E GLuc reporter insulin secretion, 2-3 h; activation, % at 16.6 µM; 370,000 tested, 0.61% active;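 active = lowest replicate activation of at least 40%, so every replicate reaches that level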
ARNT TACC3 PPI: disruptors of human ARNT/TACC3 interaction; 390,000 tested, 0.66% active; AID 623870; inhibition, % at 9.99 µM; AlphaScreen His-ARNT PAS-B/GST-TACC3 binding, luminescence; TACC3 fragment carries E629A point mutation;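 active = mean inhibition of replicates at least 50% and at least half of replicates each reaching 50%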
CendR NRP1 mod: NRP-1/CendR interaction modulation; 360,000 tested, 0.85% active; FAM-RPARPAR peptide binding to NRP-1, fluorescence polarization; AID 602438; O14786; inhibition, % at 25 µM;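 active = inhibition or corrected inhibition above about 18%, plus a signal ratio from 0.5 to 1.5, limit read from the data, passing the limit was not always enough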
Hits are given with their value; - = inactive; . = no result shown; + = active, no number. Shown are actives, neighbours in structure and some others; about 1.8% of the full set was active somewhere.

SMILES | iPSC survival up | ABCB6 inh 2 | GSIS activator | ARNT TACC3 PPI | CendR NRP1 mod
CC(C)(C)CNC(=O)C1(C)CCN1C(=O)Cc1ccc(C(C)(C)C)cc1 (centres undefined) | - | - | - | . | 33
CCCNC(=O)C1(C)CCN(C(=O)c2cccc(C(F)(F)F)c2)C1 (centres undefined) | - | - | 45 | . | -
CCN(CC)C(=O)c1nc[nH]c1C(=O)N1CCN(c2ccccc2)CC1 | - | - | - | - | 30
O=C1NC(c2ccccc2)c2c(-c3ccccc3)n[nH]c21 (centres undefined) | . | . | 54 | . | .
COC(=O)C1=C(C)N(Cc2cccc(C(F)(F)F)c2)C(=NCc2ccccc2C(F)(F)F)NC1c1ccccc1C(F)(F)F (centres undefined) | . | . | - | . | .
N#CCSc1nc2ccccc2c(=O)n1CCC(=O)NC1CCCCC1 | - | - | . | - | -
CC1(C)CC(=O)C2=C(C1)OC(N)=C(C#N)C2c1ccccc1[N+](=O)[O-] (centres undefined) | - | - | - | - | 36
NC(=O)NN=C1C2CCCC1C(c1ccccc1)NC2c1ccccc1 (centres undefined) | - | - | - | - | 45
C[C@@H]1CN([C@H](C)CO)C(=O)c2cc(C#CC3CCCCC3)cnc2O[C@H]1CN(C)C | . | . | - | . | .
CCCCCCC1CCC(C(=O)Nn2c(C)nc3ccccc3c2=O)CC1 (centres undefined) | - | - | 69.4 | - | -
Cn1c(/C(C#N)=C/c2ccc(O)cc2)nc2ccccc21 | - | - | 42 | - | -
COC(=O)[C@@H]1[C@@H](CO)[C@@H]2Cn3c(ccc(-c4ccccc4)c3=O)[C@@H]2N1CC1CCCCC1 | . | . | - | . | .
Cc1ccc(-c2csc3nc4c5ccccc5c(NCCCN(C)C)nn4c(=O)c23)cc1 | - | - | - | 67.1 | -
COCCCNC(=O)C1Cc2cc(S(=O)(=O)N3CCCC3)ccc2N1C(C)=O (centres undefined) | - | - | - | - | -
CCOC(=O)[C@H]1[C@H]2COc3ccc(Cl)cc3[C@@H]2N2C(=O)c3ccc(Cl)cc3NC(=O)[C@@]12C | - | - | - | 15.3 | -
Cc1ccc(SCC(=O)OC(C)C(=O)Nc2ccc(S(N)(=O)=O)cc2)cc1C (centres undefined) | - | - | - | . | 44
Nc1nc2ccc(C(=O)N3CCCCC3)cc2s1 | - | - | - | 47.2 | -
CCC(Sc1ccc2nnc(-c3cccnc3)n2n1)C(=O)O (centres undefined) | 23 | - | - | - | -
COCCN(CCOC)S(=O)(=O)c1ccc(C(=O)Nc2nnc(C)o2)cc1 | - | - | - | 57 | -
CC(C)(C)OC(=O)NCc1ccc(CNC(=O)c2nc[nH]c2C(=O)N2CCc3ccccc3C2)cc1 | - | - | - | - | 35
O=C(c1ccccc1)N(C(=O)c1ccccc1)N1CCCC1 | - | - | 45 | - | -
CCOC(=O)c1c(C)oc2c1c(C=NCCC(=O)O)c(O)c1ccccc12 | - | - | - | - | 26
CCC(=O)N1[C@H](C#N)[C@H](c2ccccc2-c2ccccc2)[C@@H]1CO | . | . | - | . | .
COCC(=O)N(C)C[C@H]1Oc2cc(-c3ccc(F)cc3)ccc2S(=O)(=O)N([C@H](C)CO)C[C@@H]1C | . | . | - | - | .
CCC(=O)N1CCC2(CC1)Oc1ccc(F)cc1C(=O)C21CC(c2ccc(Cl)cc2)=NO1 (centres undefined) | - | - | - | - | -
SMILES | iPSC survival up | ABCB6 inh 2 | GSIS activator | ARNT TACC3 PPI | CendR NRP1 mod
O=C(COC(=O)C1=COCCO1)Nc1ccccc1 | - | - | - | - | -
CC1(c2ccc(OC(F)F)cc2)NC(=O)N(CC(=O)Nc2ccc(F)cc2)C1=O (centres undefined) | - | - | - | - | -
Cc1oc2ccc(O)cc2c1C(=O)OC(C)C | - | - | . | - | -
C/C=C1\COC(C(=O)NCc2ccncc2)(C(F)(F)F)C=C1C=C1CCCCC1 (centres undefined) | - | - | - | - | -
CCOC(=O)/C(N=Nc1c(C)n(C)n(-c2ccccc2)c1=O)=C(\C)O | - | - | - | 72.1 | -
COc1ccc(NC(=O)Nc2ccc3c(c2)CC(=O)N([C@H](C)CO)C[C@H](C)[C@@H](CN(C)Cc2ccccc2)O3)cc1 | . | . | - | - | .
CCCCC(C(=O)O)C(C)CC(=O)Nc1ccn(-c2ccccc2)n1 (centres undefined) | - | - | . | - | 45
Cc1ccc(-c2cc(=O)c3cc(C)ccc3[nH]2)cc1 | - | - | - | - | 30
S=C(Nc1ccc2nsnc2c1)N1CCCCCC1 | - | - | - | - | 45
COc1ccc(NC(=O)N(C)C[C@@H]2Oc3ccc(NC(=O)Nc4cccc5ccccc45)cc3C(=O)N([C@@H](C)CO)C[C@H]2C)cc1 | . | . | - | - | .
Oc1cc(Nc2cccnc2)cc2cccnc12 | - | - | - | 58 | -
CCCNC(=O)N1[C@@H](CO)[C@@H](c2ccc(C3=CCCC3)cc2)[C@@H]1CNC(C)=O | . | . | - | - | .
O=C(C[C@H]1CC[C@@H]2[C@H](COC[C@H](O)CN2Cc2cc(F)ccc2F)O1)N[C@@H]1CCN(Cc2ccccc2)C1 | . | . | - | - | .
Cc1ccc(C(=O)NCC(=O)Nc2ccccc2C)o1 | - | - | - | . | 23
COC(=O)[C@H](Cc1ccccc1)NC(=O)Cn1cnc2c(OCc3ccccc3)ncnc21 | - | - | - | - | -
CCC(=O)N[C@@H]1CC[C@H](CCNC(=O)Nc2ccc(F)cc2)O[C@H]1CO | . | . | - | - | .
CC(NC(=O)C(=O)N1CCOCC1)C(c1cccs1)N1CCN(c2ccccc2)CC1 (centres undefined) | - | - | - | - | -
CN1CCCCC(NC(=O)c2ccccc2)C1=O (centres undefined) | . | . | 117 | . | .
S=C(Nc1ccc2nsnc2c1)NC1CCCCC1 | - | - | - | 25 | -
COc1ccc(C#Cc2ccc([C@@H]3[C@@H](CO)N4CCCCN(Cc5ccccc5F)C[C@@H]34)cc2)cc1 | . | . | 95 | - | .
C=CCn1c(SCC(=O)c2cccs2)nc2sc(C)c(C)c2c1=O | - | - | . | - | -
C[C@@H]1CN([C@H](C)CO)C(=O)Cc2cc(NC(=O)Cc3ccccc3)ccc2O[C@@H]1CN(C)Cc1ccc2c(c1)OCO2 | . | . | - | - | .
C[C@@H]1CN([C@H](C)CO)C(=O)c2cccc(NC(=O)NC3CCCCC3)c2O[C@@H]1CN(C)C | . | . | - | - | .
C=CCOc1ccc(CNC(C)(C)C)cc1OC | - | - | . | - | 24.3
CC(C)Cc1nnc(NC(=O)c2cccc(S(=O)(=O)N3CCN(C)CC3)c2)s1 | - | - | - | - | -
SMILES | iPSC survival up | ABCB6 inh 2 | GSIS activator | ARNT TACC3 PPI | CendR NRP1 mod
O=C(C[C@@H]1CC[C@H](NC(=O)Nc2ccccc2F)[C@H](CO)O1)NCc1ccc(F)cc1 | . | . | - | . | .
Cc1ccc(S(=O)(=O)Cn2nnnc2C(c2ccccc2)N2CCN(c3ncccn3)CC2)cc1 (centres undefined) | - | - | . | - | -
CCS(=O)(=O)N1CC2(C1)[C@H](c1ccccc1)[C@H](CO)N2CC1CCCC1 | . | . | - | . | .
COc1ccc(-c2nc(N)ncc2-c2ccc(OC)c(OC)c2)c(O)c1 | - | - | 49 | - | -
CC(C)C(CO)N1CCN(Cc2ccccc2)CCC1=O (centres undefined) | - | - | - | - | 24.4
CC(C)CC#Cc1cnc2c(c1)C(=O)N([C@@H](C)CO)C[C@@H](C)[C@@H](CN(C)C(=O)Cc1cccnc1)O2 | . | . | - | - | .
CN1c2ccc(-c3ccccc3)cc2[C@H]2[C@H](CCN2C(=O)c2ccccn2)[C@@H]1CO | . | . | - | . | .
